Calls of active or inactive are those of the source. Rule for the calls: active = hit-call score of the fitted dose curve at least 0.9, where 1 is the maximum; inactive = score below 0.9.
Tests used:
[1] = read-out: Tissue Factor, F3 (gene 2152); test: BSK_CASM3C_TissueFactor: BioMAP Diversity Plus: CASM3C Assay for Tissue Factor Biomarker Activity (AID 2283052); settings: primary human coronary artery smooth muscle cells; actives raise or lower the signal;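 note: cell surface tissue factor protein level read by ELISA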
[2] = read-out: Urokinase-type plasminogen activator receptor (uPAR), PLAUR (gene 5329); test: BSK_CASM3C_uPAR: BioMAP Diversity Plus: CASM3C Assay for Urokinase-type plasminogen activator receptor (uPAR) Biomarker Activity (AID 2283054); settings: primary human coronary artery smooth muscle cells; actives raise or lower the signal;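 note: cell-surface uPAR protein level quantified by ELISA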
[3] = read-out: Vascular cell adhesion molecule 1 (VCAM1), VCAM1 (gene 7412); test: BSK_CASM3C_VCAM1: BioMAP Diversity Plus: CASM3C Assay for Vascular cell adhesion molecule 1 (VCAM1) Biomarker Activity (AID 2283055); settings: primary human coronary artery smooth muscle cells; actives raise or lower the signal;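 note: VCAM-1 protein level quantified by ELISA on the cells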
[4] = read-out: Collagen III, COL3A1 (gene 1281); test: BSK_hDFCGF_CollagenIII: BioMAP Diversity Plus: hDFCGF Assay for Collagen III Biomarker Activity (AID 2283056); settings: primary human foreskin fibroblasts; actives raise or lower the signal
Procedure, shortened: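 Cells: human foreskin fibroblasts, primary. Dosing followed by 24 h incubation, then ELISA for collagen III. Both increases and decreases scored relative to DMSO.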

[5] = read-out: Epidermal growth factor receptor (EGFR), EGFR (gene 1956); test: BSK_hDFCGF_EGFR: BioMAP Diversity Plus: hDFCGF Assay for Epidermal growth factor receptor (EGFR) Biomarker Activity (AID 2283057); settings: primary human foreskin fibroblasts; actives raise or lower the signal
Procedure, shortened: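 Measured by ELISA: EGFR levels on primary human foreskin fibroblasts 24 h after chemical treatment, analysed relative to DMSO with bidirectional fitting.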

[6] = read-out: Interleukin-8 (IL8), CXCL8 (gene 3576); test: BSK_hDFCGF_IL8: BioMAP Diversity Plus: hDFCGF Assay for Interleukin-8 (IL8) Biomarker Activity (AID 2283058); settings: primary human foreskin fibroblasts; actives raise or lower the signal
Procedure, shortened: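 IL-8 levels from compound-treated primary human fibroblasts were read by ELISA at 24 h, with DMSO serving as baseline for bidirectional fitting.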

[7] = BSK_hDFCGF_Proliferation: Cell Proliferation Assessment in the BioMAP Diversity Plus: hDFCGF Assay (AID 2283059); settings: primary human foreskin fibroblasts;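 note: curves fitted for both rise and fall of signal versus DMSO baseline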
Procedure, shortened: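 Sub-confluent human foreskin fibroblast cultures receive test chemical […]. Relative cell number is quantified by sulforhodamine B staining (0.1%, after 10% TCA fixation) at 560 nm, with bidirectional fitting referenced to DMSO.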

[8] = read-out: Macrophage colony-stimulating factor (MCSF), CSF1 (gene 1435); test: BSK_hDFCGF_MCSF: BioMAP Diversity Plus: hDFCGF Assay for Macrophage colony-stimulating factor (MCSF) Biomarker Activity (AID 2283060); settings: primary human foreskin fibroblasts; actives raise or lower the signal
Procedure, shortened: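 M-CSF levels, determined by ELISA, are taken at 24 h after dosing human skin fibroblasts. Responses in either direction are fitted with DMSO serving as the baseline.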

[9] = BSK_hDFCGF_SRB: Viability Assessment in the BioMAP Diversity Plus: hDFCGF Assay (AID 2283061); settings: primary human foreskin fibroblasts;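 note: cells exposed to compound for 24 h before the read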
Procedure, shortened: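 Cells were dosed with test chemical, cultured 24 h, fixed with 10% TCA, then stained with 0.1% SRB and read at 560 nm. The fibroblasts were human foreskin primary cells, and DMSO served as baseline.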

[10] = read-out: TIMP metallopeptidase inhibitor 1 (TIMP1), TIMP1 (gene 7076); test: BSK_hDFCGF_TIMP1: BioMAP Diversity Plus: hDFCGF Assay for TIMP metallopeptidase inhibitor 1 (TIMP1) Biomarker Activity (AID 2283062); settings: primary human foreskin fibroblasts; actives raise or lower the signal
Procedure, shortened: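 Fibroblasts from human foreskin are treated with test chemical and harvested at 24 h. TIMP-1 is quantified by ELISA, and gain or loss of signal is scored against DMSO.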

[11] = read-out: Monokine induced gamma interferon (MIG), CXCL9 (gene 4283); test: BSK_hDFCGF_MIG: BioMAP Diversity Plus: hDFCGF Assay for Monokine induced gamma interferon (MIG) Biomarker Activity (AID 2283063); settings: primary human foreskin fibroblasts; actives raise or lower the signal
Procedure, shortened: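 MIG signal, determined by ELISA, reflects 24 h chemical exposure of human skin primary fibroblasts. DMSO serves as negative control and baseline.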

[12] = read-out: Matrix Metallopeptidase 1 (MMP1), MMP1 (gene 4312); test: BSK_hDFCGF_MMP1: BioMAP Diversity Plus: hDFCGF Assay for Matrix Metallopeptidase 1 (MMP1) Biomarker Activity (AID 2283064); settings: primary human foreskin fibroblasts; actives raise or lower the signal
Procedure, shortened: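 Primary human foreskin fibroblasts in the hDFCGF system were dosed with test chemical, and MMP1 was measured by ELISA 24 h later. Values come from bidirectional curve fitting against the DMSO baseline.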

[13] = read-out: Vascular cell adhesion molecule 1 (VCAM1), VCAM1 (gene 7412); test: BSK_hDFCGF_VCAM1: BioMAP Diversity Plus: hDFCGF Assay for Vascular cell adhesion molecule 1 (VCAM1) Biomarker Activity (AID 2283065); settings: primary human foreskin fibroblasts; actives raise or lower the signal;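 for AC50: VCAM-1 protein level quantified by ELISA after 24 h chemical exposure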
Procedure, shortened: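 Cells are dosed, cultured for 24 h, then VCAM-1 is quantified by ELISA; signal increases and decreases are both fitted relative to DMSO.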

[14] = read-out: Plasminogen activator inhibitor-1 (PAI1), SERPINE1 (gene 5054); test: BSK_hDFCGF_PAI1: BioMAP Diversity Plus: hDFCGF Assay for Plasminogen activator inhibitor-1 (PAI1) Biomarker Activity (AID 2283066); settings: primary human foreskin fibroblasts; actives raise or lower the signal
Procedure, shortened: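 PAI-1 levels, determined by ELISA, served as the endpoint in human foreskin fibroblast cultures exposed to compound for 24 h, with DMSO as baseline.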

[15] = read-out: Intercellular Adhesion Molecule 1 (ICAM1), ICAM1 (gene 3383); test: BSK_KF3CT_ICAM1: BioMAP Diversity Plus: KF3CT Assay for Intercellular Adhesion Molecule 1 (ICAM1) Biomarker Activity (AID 2283067); settings: primary human keratinocytes with fibroblasts; actives raise or lower the signal
Procedure, shortened: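 Dose the keratinocyte/fibroblast co-culture, wait 24 h, measure ICAM-1 by ELISA, then fit increases or decreases against DMSO. Cytotoxicity is checked in parallel cultures by SRB total-protein staining.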

[16] = read-out: Interferon-gamma inducible Protein 10 (IP10), CXCL10 (gene 3627); test: BSK_KF3CT_IP10: BioMAP Diversity Plus: KF3CT Assay for Interferon-gamma inducible Protein 10 (IP10) Biomarker Activity (AID 2283068); settings: primary human keratinocytes with fibroblasts; actives raise or lower the signal
Procedure, shortened: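 ELISA read-out of IP-10 after 24 h chemical dosing of human skin primary co-culture (keratinocytes, foreskin fibroblasts). Gain or loss of signal relative to DMSO, bidirectional curve fit.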

[17] = BSK_KF3CT_SRB: Viability Assessment in the BioMAP Diversity Plus: KF3CT Assay (AID 2283069); settings: primary human keratinocytes with fibroblasts;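 note: total protein by sulforhodamine B staining as a cytotoxicity measure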
Procedure, shortened: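 Human primary keratinocyte plus foreskin fibroblast co-culture exposed to chemicals for 24 h. Total protein measured by 0.1% sulforhodamine B staining after 10% TCA fixation, read at 560 nm; bidirectional fitting versus DMSO baseline.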

[18] = read-out: Interleukin-1 alpha (IL1a), IL1A (gene 3552); test: BSK_KF3CT_IL1a: BioMAP Diversity Plus: KF3CT Assay for Interleukin-1 alpha (IL1a) Biomarker Activity (AID 2283070); settings: primary human keratinocytes with fibroblasts; actives raise or lower the signal
Procedure, shortened: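 Human keratinocyte plus foreskin fibroblast primary co-culture, sampled 24 h after chemical dosing. IL-1a measured by ELISA; responses fitted bidirectionally against DMSO baseline (negative control), so gain or loss of signal both count.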

[19] = read-out: TIMP metallopeptidase inhibitor 2 (TIMP2), TIMP2 (gene 7077); test: BSK_KF3CT_TIMP2: BioMAP Diversity Plus: KF3CT Assay for TIMP metallopeptidase inhibitor 2 (TIMP2) Biomarker Activity (AID 2283071); settings: primary human keratinocytes with fibroblasts; actives raise or lower the signal
Procedure, shortened: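 Keratinocyte–fibroblast co-culture, 24 h exposure; TIMP-2 ELISA, DMSO-normalised bidirectional fit. Parallel SRB (0.1%, TCA-fixed, 560 nm) total-protein staining gauges cytotoxicity.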

Measured: AC50

CCCCOC(=O)CCCCCCCC(=O)OCCCC
inactive: [1] | [2] | [3] | [4] | [5] | [6] | [7] | [8] | [9] | [10] | [11] | [12] | [13] | [14] | [15] | [16] | [17] | [18] | [19]

CN(C)C(=O)Nc1ccc(Oc2ccc(Cl)cc2)cc1
inactive: [1] | [2] | [3] | [4] | [5] | [6] | [7] | [8] | [9] | [10] | [11] | [12] | [13] | [15] | [16] | [17] | [18] | [19]
active: [14] 0.016 µM

CC(C)(N=C=O)c1cccc(C(C)(C)N=C=O)c1
inactive: [1] | [2] | [3] | [4] | [5] | [6] | [8] | [9] | [10] | [11] | [12] | [13] | [14] | [15] | [16] | [17] | [18] | [19]
active: [7] 29.9 µM

C=C(C)C(=O)OCCOCCOCCOCCOC(=O)C(=C)C
inactive: [1] | [2] | [3] | [4] | [5] | [6] | [7] | [8] | [9] | [10] | [11] | [12] | [13] | [14] | [15] | [16] | [17] | [18] | [19]

CC(C)(C)CC(C)(C)c1ccc(OCCOCC[N+](C)(C)Cc2ccccc2)cc1
active: [1] 5 µM | [2] 7.34 µM | [3] 8.31 µM | [4] 2.22 µM | [6] 5 µM | [7] 0.496 µM | [8] 6.64 µM | [9] 6.6 µM | [10] 5 µM | [11] 7.5 µM | [12] 5 µM | [13] 6.9 µM | [14] 5 µM | [15] 9.07 µM | [16] 7.61 µM | [17] 6.61 µM | [18] 8.08 µM | [19] 2.26 µM
inactive: [5]

COc1ccc(CCN2CCC(Nc3nc4ccccc4n3Cc3ccc(F)cc3)CC2)cc1
inactive: [1] | [2] | [3] | [5] | [6] | [9] | [11] | [12] | [13] | [15] | [16] | [17] | [18] | [19]
active: [4] 5 µM | [7] 5.42 µM | [8] 7.49 µM | [10] 6.47 µM | [14] 7.58 µM
